Compound activity (PubChem BioAssay)
RAD52 anneal inh – inhibitors of human RAD52 DNA annealing; P43351; recombinant RAD52 DNA annealing, FRET fluorescence; inhibition, % at 18.7 µM; actives 0.46% (n = 360,000);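 active = every replicate showing at least 50% inhibition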
ERAP1 HTS inh – blocks human ERAP1 aminopeptidase activity. inhibition, % at 10.7 µM. Q9NZ08. AID 652197. recombinant ERAP1, Leu-AMC fluorescence, 60 min. actives 0.15% (n = 340,000);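 active = mean replicate inhibition of at least 30%, or all replicates individually reaching that 30% level; inactive = mean below 30% and not every replicate reaching it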;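 also: 0% = neutral control wells and 100% = L-leucinethiol positive control wells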
FGF22 binding – shifts melting point of recombinant human FGF22. actives 1.5% (n = 340,000). activity (Tm shift, normalised), % at 9.99 µM. recombinant FGF22 thermal shift, SYPRO orange fluorescence; percent of sucrose octasulfate shift, DMSO zero. Q9HCT0. AID 651658;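 active = mean Tm shift, scaled 0 neutral to 100 positive control, at about 1.3% or above, every replicate too, limit read from the data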
MLL AF4-AF9 inh – inhibitors of human MLL-AF4/AF9 interaction; inhibition, % at 10 µM; actives 0.47% (n = 350,000); P42568; AlphaScreen, biotin-AF4 peptide binding to FLAG-AF9; AID 651704;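 active = every replicate reaching a set inhibition limit, whatever the replicate mean, cut at about 25% in these data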;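 also: 0% = plate neutral control median and 100% = total signal loss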
Target sequence (P42568 whole entry, looked up): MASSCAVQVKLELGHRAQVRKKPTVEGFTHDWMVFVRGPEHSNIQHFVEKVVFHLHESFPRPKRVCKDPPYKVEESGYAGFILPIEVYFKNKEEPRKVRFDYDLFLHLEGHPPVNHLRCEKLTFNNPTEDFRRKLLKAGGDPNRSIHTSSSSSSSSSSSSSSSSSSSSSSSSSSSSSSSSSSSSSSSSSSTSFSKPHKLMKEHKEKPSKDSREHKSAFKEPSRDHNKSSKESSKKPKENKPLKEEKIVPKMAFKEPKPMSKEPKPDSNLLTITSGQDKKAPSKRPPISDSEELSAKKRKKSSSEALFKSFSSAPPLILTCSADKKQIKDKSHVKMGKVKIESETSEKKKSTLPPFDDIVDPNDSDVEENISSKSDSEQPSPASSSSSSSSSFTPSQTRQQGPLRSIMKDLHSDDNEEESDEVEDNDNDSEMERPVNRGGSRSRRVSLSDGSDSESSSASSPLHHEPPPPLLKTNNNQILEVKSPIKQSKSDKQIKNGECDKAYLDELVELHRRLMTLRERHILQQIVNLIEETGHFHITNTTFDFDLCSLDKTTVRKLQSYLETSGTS
DENV2 CPE rescue – protects cells from dengue virus 2 cytopathic effect. DENV2-infected cells, cytopathic effect rescue, plate reader. CPE inhibition, % at 9.99 µM. actives 1.7% (n = 350,000). AID 651640; in the data active = CPE inhibition above about 20%, passing the limit was not always enough; tested in BHK-21 cells;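 also: 0% = median of neutral control wells and 100% = median of positive control wells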
Active calls of the source: *; ? = inconclusive; nt = not tested or not shown; ! = not active in a repeat. Rows were chosen to be rich in hits. Some 4% of all compounds tested hit in one or more screens of this group.

SMILES	RAD52 anneal inh	ERAP1 HTS inh	FGF22 binding	MLL AF4-AF9 inh	DENV2 CPE rescue
CCS(=O)(=O)Nc1ccc2c(c1)C(=O)N(C)[C@@H]1CC[C@H](CC(=O)NC3CCCCC3)O[C@H]1CO2	0	3	0	-2	76*
C=C[C@@H](OC)[C@H](OC(=O)Nc1ccc(SC)cc1)c1ccc(OCCO)cc1	-3	-2	0	-1	21*
COC(=O)c1ccc(NC(=O)CSc2nnc(C)n2CC2CCCO2)cc1 (stereo not given)	-8	-3	0	-1	-2
COc1cccc(-c2ccc(C3[C@@H]4CN(C(=O)Nc5ccccc5F)C[C@H]3N4)cc2)c1 (stereo not given in full)	nt	nt	0	nt	32*!
Cc1ccc(S(=O)(=O)Nc2ccc3c(c2)C(=O)N([C@H](C)CO)C[C@H](C)[C@H](CN(C)S(=O)(=O)c2ccc(Cl)cc2)OCCCC[C@@H](C)O3)cc1	nt	nt	0	nt	66*
CCOC(=O)CSC1=C(C#N)C(c2ccc(C)o2)CC(=O)N1 (stereo not given)	-17	0	0	30*	7
CN(C)C(=O)c1ccc(-c2ccc([C@H]3[C@H]4CN(C(=O)C5CCCC5)CC(=O)N4[C@H]3CO)cc2)cc1	8	1	nt	11	-13
CC(=O)NC(c1cc(Cl)c2ccccc2c1O)C(C)C (stereo not given)	-12	-1	-1	11	nt
CO[C@@H]1CN(C)C(=O)c2ccc(NC(=O)c3cc(C)on3)cc2OC[C@@H](C)N(C)C[C@@H]1C	5	4	0	-2	-12
CC(C)[C@H](NC(=O)OCc1ccccc1)C(=O)OCC(=O)NCc1ccco1	-19	2	43*	0	-12
C[C@@H]1CN([C@@H](C)CO)S(=O)(=O)c2ccc(C#Cc3ccccc3)cc2O[C@H]1CN(C)S(C)(=O)=O	-20	-3	-1	-1	27*
CCN(CC(=O)Nc1cc(Cl)ccc1-n1cncn1)Cc1nc2ccccc2c(=O)[nH]1	-23	1	0	-7	31*
Cc1cc(C)c(C(=O)COC(=O)CN2C(=O)NC3(CCCC3)C2=O)cc1C	-22	2	43*	2	5
O=C(C[C@H]1C[C@H]2c3cc(NC(=O)Nc4ccccc4F)ccc3O[C@H]2[C@@H](CO)O1)NCc1cc(F)ccc1F	18	0	0	-5	-3
O=C(CC1CC1)N1[C@@H](CO)[C@@H]2c3ccccc3N(S(=O)(=O)c3ccc(F)cc3)C[C@@H]21	-5	1	1	2	3
O=C(CNC(=O)c1cccc(F)c1)N/N=C/c1cccc([N+](=O)[O-])c1	-5	-6	0	1	10
C/C=C/c1ccc([C@H]2[C@@H](CO)N(C(=O)C3CCC3)[C@@H]2CNC(=O)NC(C)C)cc1	-14	-1	nt	-1	80*
CO[C@H]1CN(C)C(=O)c2cc(NC(=O)C3CC3)ccc2OC[C@@H](C)N(Cc2cc(F)ccc2F)C[C@@H]1C	14	-2	0	43*	-15
COc1cc(COCC(O)CN2CCc3ccccc3C2)cc(OC)c1OC (stereo not given)	-1	-5	44*	-10	-6
CS(=O)(=O)c1ccc2nc(NC(=O)CN3C(=O)C4CC=CCC4C3=O)sc2c1 (stereo not given)	-6	1	0	-3	-2
Cc1ccc(/C=C2\SC(=O)N(CCC(=O)N3CCN(C)CC3)C2=O)cc1	2	-2	0	3	?
CCOC(=O)C1(Cc2ccccc2)CCN(Cc2cccc3nccnc23)CC1	1	-2	44*	5	-1
COCC(=O)Nc1ccc2c(c1)OC[C@@H](C)N(Cc1cccc(F)c1)C[C@H](C)[C@H](OC)CN(C)C2=O	4	-1	0	8	35*
N/C(=N/O)c1ccccc1N1CCC(Cc2ccccc2)CC1	10	2	44*	3	1
CC(NC1CCCC1)c1ccccc1 (stereo not given)	3	-5	44*	-2	nt
SMILES	RAD52 anneal inh	ERAP1 HTS inh	FGF22 binding	MLL AF4-AF9 inh	DENV2 CPE rescue
C[C@H](CO)N1C[C@H](C)[C@@H](CN(C)C)Oc2cc(C#CC3CCCCC3)ccc2S1(=O)=O	40	-5	0	10	1
O=C(Cc1ccccc1)N1CC(=O)N2[C@H](C1)[C@@H](c1ccc(-c3cccc(F)c3)cc1)[C@@H]2CO	-15	0	nt	-8	2
COc1cccc(S(=O)(=O)N2[C@@H]3CNC[C@H]2C3c2ccc(/C=C/c3ccccc3)cc2)c1 (stereo not given in full)	48	0	nt	-7	-4
CCOC(=O)c1[nH]c2ccccc2c1NC(=O)c1ccc2c(c1)OCO2	-1	-4	0	-1	40*
CCC(=O)Nc1ccc2c(c1)OC[C@@H](C)N(C(=O)Nc1ccccc1F)C[C@@H](C)[C@H](OC)CN(C)C2=O	-3	2	0	-1	22*
CCCN1C[C@@H](C)[C@H](OC)CN(C)C(=O)c2ccc(NS(=O)(=O)c3ccccc3)cc2OC[C@@H]1C	-3	-1	0	-3	37*
CC1=NN(c2ccccc2)C(=O)/C1=C\C=C\c1ccccc1	-9	-2	0	5	-10
Cc1ccc(N(CC(=O)N/N=C/c2cccnc2)S(=O)(=O)c2ccccc2)cc1	-2	-5	44*	-9	-11
COc1ccc(CN2CC3(C2)CN(C(=O)CN(C)C)[C@@H](CO)c2[nH]c4cc(OC)ccc4c23)cc1	67*	3	0	9	-5
CC(c1nccs1)N(C)c1nc2nonc2nc1NC1CC1 (stereo not given)	-24	nt	1	-6	-2
C[C@H](CO)N1C[C@H](C)[C@H](CN(C)C(=O)CC2CC2)Oc2cc(-c3ccncc3)ccc2S1(=O)=O	6	0	0	-3	-6
COc1ccc(CN(C)C[C@H]2OCCCC[C@H](C)Oc3ccc(NC(=O)Nc4c(C)noc4C)cc3C(=O)N([C@@H](C)CO)C[C@@H]2C)cc1	5	-3	1	2	0
COC(=O)C[C@H]1C[C@@H]2c3cc(NC(=O)CC4CC4)ccc3O[C@@H]2[C@@H](CO)O1	2	-1	0	-3	-6
Cc1cccc(NC(=O)c2cccc(C(=O)Nc3cccc(C)c3)c2)c1	-2	1	2.0*	1	-2
O=c1cc(CSc2ccc(Cl)cc2)nc(-c2ccncc2)[nH]1	9	7	43*	-8	-2
COc1ccc2nc(C)cc(N/N=C/c3ccc(F)cc3)c2c1	6	-1	0	4	-27
N#CC(CC(=O)c1ccc(Cl)cc1)c1ccccc1 (stereo not given)	-5	3	0	-3	-12
